# Experimental data taken from the supplement of paper PMC10849652.
# Targets with a hit are over-represented here; the source holds about 8,800 in all. About 0.5% of all pairs of compound and target were hits.
# Columns and labels:
# Assay in all cases: log2 fold change, soluble protein after heating vs DMSO (PISA); higher = thermal stabilisation; K562 lysate, 10 uM; active = over 0.2 and 3.5 SD of the protein, either way, in both replicates (recomputed)
# [1] = compound: C1=CC=C(C=C1)[C@H](COC2=CC3=C(C=C2)NC(=O)N3)NC(=O)C4=CC=CN(C4=O)CC5=CC(=C(C=C5)F)F
# Method in brief: (§1)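 Thermal stability, expressed as log-two fold change relative to solvent controls, is given from duplicates. Crude K562 extract in PBS pH 7.4 with 1 mM MgCl2, at 1 mg/mL protein, was treated with 10 μM compound for 30 min and heated in aliquots for 3 min across 48°C-58°C. After pooling, adjustment to 0.5% NP-40 at 4°C and centrifugation at 21,000xg for 90 min, supernatant protein was measured by TMTpro 16plex LC-MS/MS with channel sums equalised.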
# [2] = compound: CC1=C(SC2=C1C(=N[C@H](C3=NN=C(N32)C)CC(=O)N)C4=CC=C(C=C4)Cl)C
# Method in brief: as §1
# [3] = compound: CC1=C2C(=CC=C1)N=C(N(C2=O)C3=CC=CC=C3C)CN4C=NC5=C(N=CN=C54)N
# Method in brief: as §1
# [4] = compound: Cc1sc2c(c1C)C(c1ccc(Cl)cc1)=N[C@@H](CC(=O)OC(C)(C)C)c1nnc(C)n1-2
# Method in brief: as §1
# [5] = compound: c1ccc([C@@H]2C[C@H]2NC2CCNCC2)cc1
# Method in brief: as §1
# UniProt P68371, sequence (P68371 whole entry, looked up): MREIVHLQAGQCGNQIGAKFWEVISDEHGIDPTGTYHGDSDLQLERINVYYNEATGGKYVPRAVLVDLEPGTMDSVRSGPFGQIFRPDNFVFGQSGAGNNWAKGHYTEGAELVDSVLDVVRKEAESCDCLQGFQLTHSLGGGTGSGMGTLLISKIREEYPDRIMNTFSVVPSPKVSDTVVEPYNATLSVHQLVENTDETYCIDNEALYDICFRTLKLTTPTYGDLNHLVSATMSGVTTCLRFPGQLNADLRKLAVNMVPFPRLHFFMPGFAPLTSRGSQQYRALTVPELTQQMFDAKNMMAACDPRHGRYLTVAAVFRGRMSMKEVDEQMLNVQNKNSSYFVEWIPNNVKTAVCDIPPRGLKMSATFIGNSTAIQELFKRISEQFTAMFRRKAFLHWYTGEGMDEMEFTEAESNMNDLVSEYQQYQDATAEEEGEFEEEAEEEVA
# UniProt P21580, sequence (P21580 whole entry, looked up): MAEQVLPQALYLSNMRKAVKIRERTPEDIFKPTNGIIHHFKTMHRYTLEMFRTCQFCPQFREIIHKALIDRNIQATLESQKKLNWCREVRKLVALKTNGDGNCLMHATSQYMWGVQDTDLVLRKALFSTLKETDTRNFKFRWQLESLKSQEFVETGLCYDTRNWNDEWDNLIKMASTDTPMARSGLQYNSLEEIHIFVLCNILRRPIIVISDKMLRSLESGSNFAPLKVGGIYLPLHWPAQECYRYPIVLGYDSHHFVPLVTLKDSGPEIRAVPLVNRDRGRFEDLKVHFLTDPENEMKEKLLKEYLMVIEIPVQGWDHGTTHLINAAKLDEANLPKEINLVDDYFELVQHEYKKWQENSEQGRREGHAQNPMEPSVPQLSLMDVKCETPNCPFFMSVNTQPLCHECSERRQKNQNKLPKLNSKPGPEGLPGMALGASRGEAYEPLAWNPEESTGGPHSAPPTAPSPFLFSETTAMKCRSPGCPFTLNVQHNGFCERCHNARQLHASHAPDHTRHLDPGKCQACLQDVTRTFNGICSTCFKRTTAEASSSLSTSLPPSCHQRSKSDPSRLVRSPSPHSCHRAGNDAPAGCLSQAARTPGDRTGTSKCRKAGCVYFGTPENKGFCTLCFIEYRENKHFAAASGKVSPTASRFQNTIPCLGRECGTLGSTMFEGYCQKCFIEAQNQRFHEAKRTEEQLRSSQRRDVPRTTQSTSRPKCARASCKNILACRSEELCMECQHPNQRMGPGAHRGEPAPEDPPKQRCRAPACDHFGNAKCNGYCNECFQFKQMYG
# UniProt P04350, sequence (P04350 whole entry, looked up): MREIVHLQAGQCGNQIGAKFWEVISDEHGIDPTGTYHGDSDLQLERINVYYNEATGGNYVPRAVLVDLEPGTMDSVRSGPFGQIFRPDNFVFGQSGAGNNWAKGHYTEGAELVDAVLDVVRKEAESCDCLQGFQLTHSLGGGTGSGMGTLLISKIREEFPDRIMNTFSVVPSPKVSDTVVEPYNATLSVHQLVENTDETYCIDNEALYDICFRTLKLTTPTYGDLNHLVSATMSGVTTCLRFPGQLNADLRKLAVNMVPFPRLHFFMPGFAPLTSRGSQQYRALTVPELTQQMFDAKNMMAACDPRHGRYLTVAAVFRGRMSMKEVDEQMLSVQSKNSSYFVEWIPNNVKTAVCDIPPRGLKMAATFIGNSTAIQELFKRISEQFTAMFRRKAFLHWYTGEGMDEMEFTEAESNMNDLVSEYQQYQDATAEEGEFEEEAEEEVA
# UniProt Q01664, sequence (Q01664 whole entry, looked up): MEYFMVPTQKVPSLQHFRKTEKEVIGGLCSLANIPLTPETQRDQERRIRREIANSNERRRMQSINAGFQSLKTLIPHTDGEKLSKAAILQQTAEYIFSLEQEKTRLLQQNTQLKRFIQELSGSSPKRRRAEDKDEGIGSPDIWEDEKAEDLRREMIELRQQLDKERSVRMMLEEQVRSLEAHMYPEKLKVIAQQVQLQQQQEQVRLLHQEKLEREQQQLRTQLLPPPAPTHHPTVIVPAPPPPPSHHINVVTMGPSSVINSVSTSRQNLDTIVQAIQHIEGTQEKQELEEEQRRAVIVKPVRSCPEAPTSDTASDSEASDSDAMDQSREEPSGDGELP
# UniProt Q9NPG3, sequence (Q9NPG3 whole entry, looked up): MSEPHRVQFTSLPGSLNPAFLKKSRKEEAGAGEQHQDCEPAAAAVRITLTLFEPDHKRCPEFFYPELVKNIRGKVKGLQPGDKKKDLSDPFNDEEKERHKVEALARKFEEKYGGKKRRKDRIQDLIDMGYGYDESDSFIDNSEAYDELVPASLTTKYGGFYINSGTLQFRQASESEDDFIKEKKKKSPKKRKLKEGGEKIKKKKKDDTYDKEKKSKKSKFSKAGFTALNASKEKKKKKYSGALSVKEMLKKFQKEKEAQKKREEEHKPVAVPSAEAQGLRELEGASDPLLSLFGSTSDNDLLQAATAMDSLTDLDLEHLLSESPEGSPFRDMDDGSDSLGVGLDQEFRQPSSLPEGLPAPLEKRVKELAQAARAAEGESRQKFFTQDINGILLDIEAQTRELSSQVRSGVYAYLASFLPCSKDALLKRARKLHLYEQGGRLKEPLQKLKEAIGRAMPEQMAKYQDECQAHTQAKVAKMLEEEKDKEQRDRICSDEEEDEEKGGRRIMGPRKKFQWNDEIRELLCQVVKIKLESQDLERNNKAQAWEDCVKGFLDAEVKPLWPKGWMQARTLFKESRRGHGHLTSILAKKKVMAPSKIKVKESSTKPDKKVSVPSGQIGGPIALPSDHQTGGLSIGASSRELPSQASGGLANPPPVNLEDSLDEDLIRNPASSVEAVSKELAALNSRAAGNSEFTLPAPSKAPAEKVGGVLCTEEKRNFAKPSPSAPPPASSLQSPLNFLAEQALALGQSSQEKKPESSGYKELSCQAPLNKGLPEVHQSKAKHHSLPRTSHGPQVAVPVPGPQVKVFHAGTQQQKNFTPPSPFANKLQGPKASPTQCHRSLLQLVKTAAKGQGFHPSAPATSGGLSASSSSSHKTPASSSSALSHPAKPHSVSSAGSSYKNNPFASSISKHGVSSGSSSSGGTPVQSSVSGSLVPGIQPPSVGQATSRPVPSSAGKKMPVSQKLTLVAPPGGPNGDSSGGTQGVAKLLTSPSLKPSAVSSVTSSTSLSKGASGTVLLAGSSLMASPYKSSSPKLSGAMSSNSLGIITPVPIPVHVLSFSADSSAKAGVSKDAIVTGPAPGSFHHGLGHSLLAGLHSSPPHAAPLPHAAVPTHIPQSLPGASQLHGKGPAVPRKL
# UniProt Q8TD43, sequence (Q8TD43 whole entry, looked up): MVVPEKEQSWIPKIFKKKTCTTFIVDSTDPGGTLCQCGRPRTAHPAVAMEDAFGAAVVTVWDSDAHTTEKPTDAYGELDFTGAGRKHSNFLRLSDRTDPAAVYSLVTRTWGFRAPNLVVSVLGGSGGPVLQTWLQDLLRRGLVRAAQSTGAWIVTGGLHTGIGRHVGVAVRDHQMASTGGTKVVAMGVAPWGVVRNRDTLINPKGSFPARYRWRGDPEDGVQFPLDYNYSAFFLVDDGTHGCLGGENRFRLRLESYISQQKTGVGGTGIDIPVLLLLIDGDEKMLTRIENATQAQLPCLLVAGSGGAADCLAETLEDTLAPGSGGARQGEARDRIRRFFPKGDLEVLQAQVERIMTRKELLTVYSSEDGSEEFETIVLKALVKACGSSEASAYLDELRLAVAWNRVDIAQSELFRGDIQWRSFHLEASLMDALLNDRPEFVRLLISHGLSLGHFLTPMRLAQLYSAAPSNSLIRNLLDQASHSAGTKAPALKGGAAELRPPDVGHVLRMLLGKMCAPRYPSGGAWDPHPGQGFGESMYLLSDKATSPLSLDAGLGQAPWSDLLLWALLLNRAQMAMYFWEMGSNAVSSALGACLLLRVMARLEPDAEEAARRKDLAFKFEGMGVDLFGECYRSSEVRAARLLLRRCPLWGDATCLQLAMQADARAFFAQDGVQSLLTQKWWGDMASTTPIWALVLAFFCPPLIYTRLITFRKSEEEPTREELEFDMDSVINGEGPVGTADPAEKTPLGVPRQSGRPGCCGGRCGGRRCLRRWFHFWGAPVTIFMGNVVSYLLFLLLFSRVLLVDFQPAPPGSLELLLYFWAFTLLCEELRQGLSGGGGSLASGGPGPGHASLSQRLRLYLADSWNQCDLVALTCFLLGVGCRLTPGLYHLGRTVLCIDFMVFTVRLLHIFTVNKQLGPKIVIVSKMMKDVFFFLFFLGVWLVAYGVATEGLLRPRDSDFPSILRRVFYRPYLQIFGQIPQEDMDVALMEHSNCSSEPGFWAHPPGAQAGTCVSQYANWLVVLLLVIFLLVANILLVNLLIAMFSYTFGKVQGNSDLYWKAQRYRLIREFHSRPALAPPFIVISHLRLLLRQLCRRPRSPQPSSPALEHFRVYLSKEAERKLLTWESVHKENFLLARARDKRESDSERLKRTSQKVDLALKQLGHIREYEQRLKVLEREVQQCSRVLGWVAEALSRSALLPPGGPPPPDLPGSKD
# UniProt Q96BS2, sequence (Q96BS2 whole entry, looked up): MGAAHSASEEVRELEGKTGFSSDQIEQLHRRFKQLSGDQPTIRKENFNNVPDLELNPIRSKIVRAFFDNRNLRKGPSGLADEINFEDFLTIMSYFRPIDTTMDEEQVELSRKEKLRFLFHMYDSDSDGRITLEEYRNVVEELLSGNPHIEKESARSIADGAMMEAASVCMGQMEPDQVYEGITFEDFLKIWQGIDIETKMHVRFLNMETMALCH
# UniProt P62328, sequence (P62328 whole entry, looked up): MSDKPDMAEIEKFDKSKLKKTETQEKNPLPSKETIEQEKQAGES
# UniProt O60637, sequence (O60637 whole entry, looked up): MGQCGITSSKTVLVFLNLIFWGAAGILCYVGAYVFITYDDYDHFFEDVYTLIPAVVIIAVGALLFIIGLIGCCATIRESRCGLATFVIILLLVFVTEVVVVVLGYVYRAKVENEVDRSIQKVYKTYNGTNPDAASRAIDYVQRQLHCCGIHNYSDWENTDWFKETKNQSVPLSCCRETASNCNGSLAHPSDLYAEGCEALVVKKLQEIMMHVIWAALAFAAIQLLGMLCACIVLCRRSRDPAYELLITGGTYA
# UniProt Q9NRX6, sequence (Q9NRX6 whole entry, looked up): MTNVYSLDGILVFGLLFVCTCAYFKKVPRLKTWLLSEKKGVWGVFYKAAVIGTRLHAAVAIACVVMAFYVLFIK
Target,log2 fold change [1],log2 fold change [2],log2 fold change [3],log2 fold change [4],log2 fold change [5]
TRIM11 (UniProt Q96F44),0.028 (inactive),0.035 (inactive),0.04 (inactive),-0.011 (inactive),-0.001 (inactive)
TTLL12 (UniProt V9GY16),0.022 (inactive),0.606 (inactive),0.066 (inactive),,-0.065 (inactive)
TRADD (UniProt Q15628),-0.051 (inactive),-0.016 (inactive),0.112 (inactive),0.05 (inactive),0.033 (inactive)
TPP2 (UniProt P29144),0.006 (inactive),0.008 (inactive),-0.002 (inactive),0.039 (inactive),0.025 (inactive)
TPD52L2 isoform 7 (UniProt O43399),0.046 (inactive),-0.036 (inactive),-0.024 (inactive),0.024 (inactive),-0.058 (inactive)
TMEM161B (UniProt Q8NDZ6),-0.07 (inactive),-0.052 (inactive),-0.076 (inactive),,-0.025 (inactive)
TRIP12 isoform 2 (UniProt Q14669),-0.043 (inactive),0.07 (inactive),-0.018 (inactive),0 (inactive),0.062 (inactive)
TCF3 (UniProt P15923),-0.029 (inactive),0.006 (inactive),-0.004 (inactive),-0.032 (inactive),-0.08 (inactive)
TESC (UniProt Q96BS2),0.034 (inactive),-0.131 (inactive),-0.001 (inactive),0.004 (inactive),0.016 (inactive)
TUBB4B (UniProt P68371),0.001 (inactive),0.03 (inactive),0.018 (inactive),0.042 (inactive),0.049 (inactive)
TNIK isoform 4 (UniProt Q9UKE5),0.015 (inactive),-0.002 (inactive),-0.017 (inactive),-0.032 (inactive),-0.076 (inactive)
TMEM164 (UniProt Q5U3C3),-0.13 (inactive),-0.155 (inactive),0.111 (inactive),-0.217 (inactive),-0.543 (inactive)
TFPT (UniProt P0C1Z6),-0.176 (inactive),-0.078 (inactive),,-0.052 (inactive),
TCF3 (UniProt X6REB3),,,-0.031 (inactive),,-0.25 (inactive)
UBR4 isoform 4 (UniProt Q5T4S7),,,-0.023 (inactive),-0.284 (inactive),
TUBA4A (UniProt C9JQ00),-0.111 (inactive),-0.225 (inactive),,,0.056 (inactive)
TMEM167B (UniProt Q9NRX6),0.021 (inactive),-0.032 (inactive),0.036 (inactive),,-0.187 (inactive)
TFPI isoform 2 (UniProt P10646),,,0.048 (inactive),,
UBN1 (UniProt Q9NPG3),,,0.03 (inactive),-0.164 (inactive),0.085 (inactive)
TPM3 isoform 3 (UniProt P06753),,,-0.048 (inactive),-0.041 (inactive),-0.266 (inactive)
TMEM177 (UniProt Q53S58),0.002 (inactive),-0.009 (inactive),0.015 (inactive),,0.068 (inactive)
TCF20 (UniProt Q9UGU0),0.022 (inactive),-0.063 (inactive),,-0.263 (inactive),-0.059 (inactive)
TMEM154 (UniProt Q6P9G4),,,,-0.073 (inactive),
TRAF7 (UniProt Q6Q0C0),,,0.007 (inactive),-0.005 (inactive),0.238 (inactive)
TMEM132A isoform 2 (UniProt Q24JP5),,,,,-0.066 (inactive)
TUBB4A (UniProt P04350),0.015 (inactive),-0.03 (inactive),,0.044 (inactive),0.044 (inactive)

Target,log2 fold change [1],log2 fold change [2],log2 fold change [3],log2 fold change [4],log2 fold change [5]
TM2D3 (UniProt Q9BRN9),0.023 (inactive),-0.003 (inactive),,,-0.513 (inactive)
UCP2 (UniProt P55851),,,-0.003 (inactive),,
TMSB4X (UniProt P62328),-0.935 (active),0.434 (inactive),,,0.176 (inactive)
TFAP4 (UniProt Q01664),0.018 (inactive),-0.069 (inactive),0.012 (inactive),,0.081 (inactive)
TLE3 (UniProt H0YL70),,,,-0.343 (inactive),
TPD52L2 isoform 3 (UniProt O43399),-0.058 (inactive),0.135 (inactive),,,0.098 (inactive)
TSPAN3 (UniProt O60637),,,0.174 (inactive),0.006 (inactive),0.16 (inactive)
TNIK isoform 5 (UniProt Q9UKE5),0.008 (inactive),-0.009 (inactive),,-0.089 (inactive),-0.041 (inactive)
UBIAD1 (UniProt Q9Y5Z9),,,-0.025 (inactive),-0.048 (inactive),0.025 (inactive)
TMC1 (UniProt Q8TDI8),,,0.038 (inactive),,
TRPM4 (UniProt Q8TD43),-0.074 (inactive),0.114 (inactive),,-0.042 (inactive),-0.354 (inactive)
U2AF1L5 (UniProt P0DN76),,,,0.002 (inactive),-0.499 (inactive)
TGFBR1 isoform 2 (UniProt P36897),,,,-0.004 (inactive),
TLE3 isoform 5 (UniProt Q04726),-0.061 (inactive),-0.454 (active),,-0.069 (inactive),0.199 (inactive)
TENM4 (UniProt Q6N022),-0.057 (inactive),0.174 (inactive),,,0.137 (inactive)
TNKS (UniProt O95271),,,0.023 (inactive),0.039 (inactive),-0.035 (inactive)
TASP1 (UniProt Q9H6P5),0.027 (inactive),0.205 (inactive),,0.059 (inactive),
TNFAIP3 (UniProt P21580),0.052 (inactive),0.05 (inactive),,0.033 (inactive),0.06 (inactive)
TEC (UniProt P42680),,,0.114 (inactive),,
TRIM3 (UniProt O75382),,,0.197 (inactive),,
TCF4 (UniProt P15884),,,,0.047 (inactive),0.091 (inactive)
TLK2 isoform 3 (UniProt Q86UE8),,,,,0.097 (inactive)
UBAP2L (UniProt F8W726),,,-0.018 (inactive),,
TUBB6 (UniProt K7ES63),-0.115 (inactive),0.02 (inactive),-0.028 (inactive),,-0.085 (inactive)
TEDC1 (UniProt Q86SX3),,,,0.058 (inactive),
TJP1 (UniProt H0Y3R8),,,,,0.031 (inactive)
